{"source": "ChEMBL document CHEMBL3988442", "about": "“University of Dundee, Small-Polar-MMV Screening Library” (2021)"}
{"target": "AMP-activated protein kinase, AMPK (Homo sapiens) (UniProt P54646+O43741+P54619+Q9UGJ0+Q9Y478+Q13131+Q9UGI9)", "assay": "AMP-dependent Kinase enzyme assay. An in vitro enzyme assay that detects ADP turnover that is directly proportional to AMPK activity. This uses naive AMPK that is activated during the assay with MK-8722", "type": "functional", "set-up": "scale not given: direction of the effect not stated beside the values", "details": "30 µM", "units": {"Percent Effect": "%"}}
{"molecule": "NC(=O)C1(Cc2ccccc2-c2cncnc2)CCCNC1", "note": "(stereo not given)", "Percent Effect": 3.1}
{"molecule": "CCC(c1ccccc1)S(=O)(=O)CCO", "note": "(stereo not given)", "Percent Effect": 0.669}
{"molecule": "CC(C(=O)NCC(C)(C)c1ccc2c(c1)OCCO2)n1cncn1", "note": "(stereo not given)", "Percent Effect": 11.3}
{"molecule": "Cc1ccc(C(C)NC(=O)N2CCCN(CC(F)F)CC2)s1", "note": "(stereo not given)", "Percent Effect": -1.15}
{"molecule": "COCCN(Cc1sccc1C)C(=O)COc1ccccc1O", "Percent Effect": 2.3}
{"molecule": "CCCc1nc(C(=O)N2CCn3nc(C(=O)OC)cc3C2)cs1", "Percent Effect": 1.42}
{"molecule": "CN(Cc1ccccc1)c1cnn(CC2CCCCO2)c(=O)c1", "note": "(stereo not given)", "Percent Effect": 7.07}
{"molecule": "O=C(CCn1cccn1)NCCOc1ccc2c(c1)OCO2", "Percent Effect": -5.16}
{"molecule": "c1csc(CN2CCCN(c3ccc(Cn4ccnc4)cn3)CC2)c1", "Percent Effect": -2.96}
{"molecule": "CCn1ncnc1C(C)Nc1cc(C2CC2)ncn1", "note": "(stereo not given)", "Percent Effect": 3.16}
{"molecule": "Cc1nn(C)cc1C(=O)N1CCCn2nc(CN3CC[C@H](F)C3)cc2C1", "Percent Effect": 2.32}
{"molecule": "CN(C)S(=O)(=O)NCC1CCN(Cc2ccccc2F)CC1", "Percent Effect": -2.6}
{"molecule": "Cn1cc(CCCN2CCCC(c3cc(C(F)(F)F)[nH]n3)C2)cn1", "note": "(stereo not given)", "Percent Effect": -0.434}
{"molecule": "Cc1ccc(-c2ccccc2CC2CNCCNC2=O)c(C)c1", "note": "(stereo not given)", "Percent Effect": 2.34}
{"molecule": "CC(C)c1nn(C)c(N(C)C)c1CNCc1ccnc(N(C)C)c1", "Percent Effect": -12.6}
{"molecule": "Cc1ccc(-c2noc(C3CCN3C(=O)c3ccn(C)n3)n2)s1", "note": "(stereo not given)", "Percent Effect": 12}
{"molecule": "Cc1cc(=O)n2nc(Oc3ccc(Cl)c(C)c3)sc2n1", "Percent Effect": -6.95}
{"molecule": "Cc1nc(CCN(C)C(=O)CN2CCCCCC2)no1", "Percent Effect": 1.14}
{"molecule": "Cc1cc(N2CCC3(CCCN(CCO)C3=O)C2)nc(C)c1C#N", "note": "(stereo not given)", "Percent Effect": 14.2}
{"molecule": "Cc1cnn(Cc2cccc(OCC(N)=O)c2)c1", "Percent Effect": -0.231}
{"molecule": "CCc1c(C)nc2cc(-c3nccn3C)nn2c1N1CCCC(CO)C1", "note": "(stereo not given)", "Percent Effect": 26}
{"molecule": "c1ccc(CN2CCN(C3CCOC4(CCOCC4)C3)CC2)nc1", "note": "(stereo not given)", "Percent Effect": -0.926}
{"molecule": "CC1CC(NS(=O)(=O)c2ccc(C(F)(F)F)nc2)C1", "note": "(stereo not given)", "Percent Effect": 19.9}
{"molecule": "O=C(NCC(O)c1cccc(F)c1)C1CCN(C2CCCCC2)CC1", "note": "(stereo not given)", "Percent Effect": -10}
{"molecule": "COC(=O)C1CN(Cc2ccn(-c3ccc(F)cc3)n2)CCO1", "note": "(stereo not given)", "Percent Effect": -6.99}
{"molecule": "C[C@@H]1CN(Cc2cc3ccccc3n2C)CC[C@]1(C)O", "Percent Effect": 5.04}
{"molecule": "Cc1cc(CN(C)C(=O)CC(C)C)no1", "Percent Effect": 0.491}
{"molecule": "CN1CC(C(=O)NCCc2ccc(F)c(Br)c2)CC1=O", "note": "(stereo not given)", "Percent Effect": 5.17}
{"molecule": "N#CCCN(C(=O)CCc1cscn1)c1ccc2c(c1)OCCO2", "Percent Effect": -3.58}
{"molecule": "Cc1[nH]nc(CCC(=O)N2CCc3c(nc[nH]c3=O)C2)c1C", "Percent Effect": 4.58}
{"molecule": "Cc1n[nH]c(C)c1CNc1ccc(-c2nc(C3CC3)no2)cn1", "Percent Effect": -4.61}
{"molecule": "CCS(=O)(=O)NCc1nc(C)cc(N2CCCC2)n1", "Percent Effect": 2.4}
{"molecule": "CNC(=O)NC(=O)CN(Cc1ccc(C#N)cc1)Cc1cccc(F)c1", "Percent Effect": -4.48}
{"molecule": "CC(=O)N[C@H]1CCN(C(=O)c2cc(Cn3cnc4ccccc43)[nH]n2)C1", "Percent Effect": -3.06}
{"molecule": "Cc1ccsc1C(=O)NCc1ccnc(C2CCCOC2)n1", "note": "(stereo not given)", "Percent Effect": 11.8}
{"molecule": "CC(C)c1nccn1CC1CCCN1Cc1nc2ccccc2n1C", "note": "(stereo not given)", "Percent Effect": 4.02}
{"molecule": "O=C(Nc1ccccc1OCCc1ccccn1)N1CCOCC(O)C1", "note": "(stereo not given)", "Percent Effect": 2.87}
{"molecule": "CN(C(=O)c1ccncc1)c1nnc(C2CCOC2)s1", "note": "(stereo not given)", "Percent Effect": 12.1}
{"molecule": "CNC(=O)C1Cc2ccccc2CN1C(=O)CC(C)C", "note": "(stereo not given)", "Percent Effect": -7.28}
{"molecule": "CN1CCCN(C[C@@H]2CN(c3nc(C(N)=O)cs3)C[C@@H]2CO)CC1", "Percent Effect": -0.955}
